# According to paper PMC4552634, “A New Set of Chemical Starting Points with Plasmodium falciparum Transmission-Blocking Potential for Antimalarial Drug Discovery” (PLoS ONE, 2015):
# Out of some 13,000 compounds screened, about 3,200 (25%) showed an effect of 50% or more. The list shows a part of the results.
# System: P. falciparum stage V gametocytes
# Design: BacTiter-Glo ATP luminescence viability of purified stage V gametocytes in 384-well plates, per cent inhibition versus DMSO
# Details: 48 h, 5 µM; inhibitor
row,SMILES,% Inhibition [%]
1,COc1ccc(C(=O)N2CCc3cc4nccc(N5CCN6CCC[C@H]6C5)c4cc32)cc1 [TCMDC-140035],84.78
2,O=C(c1ccccc1[N+](=O)[O-])N(Cc1ccccc1)c1ccccn1 [TCMDC-125748],16.59
3,Cc1cc(=O)oc2c1ccc1oc(C(O)c3ccc(Cl)cc3)c(C)c12 (centres unmarked) [TCMDC-123999],-9.04
4,Cc1cc2nc(-c3ccc(OCC(=O)NCc4ccc(C(C)(C)C)cc4)cc3)[nH]c2cc1C [TCMDC-140440],63.48
5,COc1cccc(-c2ccc3c(-c4ccc(F)cc4)cnc(N)c3c2)c1 [TCMDC-134514],40.73
6,O=C(N[C@H]1CCN(Cc2ccc(OCCN3CCNCC3)c(Cl)c2)C1)c1ccc(Cl)c(Cl)c1 [TCMDC-140274],104.1
7,COc1cc(NC(=O)Nc2cc(C)nc3ccccc23)cc(OC)c1 [TCMDC-139821],78.53
8,COc1ccc(NC(=O)c2ccc(Br)c(C)c2)cc1N1CCN(CCCc2c[nH]c3ccccc23)CC1 [TCMDC-139036],49.59
9,C=CCn1c(Sc2ccc(C#N)c([N+](=O)[O-])c2)nnc1-c1ccc(Cl)cc1 [TCMDC-135600],77.78
10,NC(=O)c1cccc(C(=O)Nc2ccc(-c3cccc(-c4nc5ccc(F)cc5[nH]4)c3)cc2)c1 [TCMDC-132196],-0.7681
11,COc1ccc2nccc([C@@H](O)CN3CCC(NC(=O)Cc4cccc5c(Br)cccc45)CC3)c2c1 [TCMDC-141111],22.03
12,CC(=O)Nc1ccc2[nH]cc(C3CCN(CC4CCC(NC(=O)/C=C/c5ccccc5Cl)CC4)CC3)c2n1 (stereo not drawn) [TCMDC-140111],60.6
13,Clc1cc(Nc2ncnc3sc(C#Cc4ncc[nH]4)cc23)ccc1OCc1ccccn1 [TCMDC-135429],-6.463
14,O=C(Cc1ccccc1)NC1(c2ccccc2)CCN(CCc2c[nH]c3ccc(F)cc23)CC1 [TCMDC-131991],26.26
15,CN1CCN(c2nsc3ccc(-c4ccc(OCCN5CCCC5)cc4)cc23)CC1 [TCMDC-133436],111.5
16,c1cc(CNCC2CCCO2)cc(-c2csc(-c3nc4ccccc4[nH]3)c2)c1 (centres unmarked) [TCMDC-133108],-15.46
17,O=C(NCc1cccc(F)c1)Nc1cccc(-c2cccc(-c3nc4ccc(C(F)(F)F)cc4[nH]3)c2)c1 [TCMDC-133292],-20.5
18,Cc1nc(-c2cccc(Nc3nccc(NCC(O)c4ccc(C(F)(F)F)cc4)n3)c2)cs1 (centres unmarked) [TCMDC-136591],22.87
19,N#Cc1cccc(NC(=O)c2ccc(S(=O)(=O)NCC3CCCN3CC3CCCCC3)cc2)c1 (stereo not drawn) [TCMDC-133796],-13.1
20,O=C(NCC1CCN(CCN2CCC(c3cn(CCO)c4ccccc34)CC2)CC1)c1ccc(-c2ccc(C(F)(F)F)cc2)cc1 [TCMDC-138856],114.3
21,COc1ccc2nccc([C@@H](O)CN3CCC(NCCOc4cccc(C(F)(F)F)c4Cl)CC3)c2c1 [TCMDC-140661],20.87
22,CCOc1cc(Cc2cnc(N)nc2N)cc(OC)c1OC [TCMDC-137664],-4.101
23,C=Cc1cc(NC(=O)N2CCc3cc(OC)c(C(F)(F)F)cc32)cc(-c2cccnc2)c1 [TCMDC-139030],-6.517

row,SMILES,% Inhibition [%]
1,CCN(CC)CCc1ccc2c(=O)cc(CCc3cccc(F)c3F)n(CC(=O)N(C)Cc3ccc(-c4ccc(C(F)(F)F)cc4)cc3)c2c1 [TCMDC-141559],137.8
2,Cc1cc2ncn(-c3nccc(NCc4cccnc4)n3)c2cc1C [TCMDC-135879],55.3
3,COc1ccc2nccc([C@@H](O)CN3CCC(NC(=O)/C=C/c4cc(F)cc(Br)c4)CC3)c2c1 [TCMDC-141031],-7.765
4,NC(Cc1cccc(I)c1)C(=O)NCC1CCCO1 (centres unmarked) [TCMDC-141273],-21.09
5,N#Cc1cccc(Nc2nccc(NCC(O)c3ccccc3C(F)(F)F)n2)c1 (stereo not drawn) [TCMDC-136576],-28.54
6,CCN(CC)/C(=N/C(=N)Nc1ccc(Br)cc1)NCCCCCCN/C(=N\C(=N)Nc1ccc(Br)cc1)N(CC)CC [TCMDC-131814],118.9
7,CCN(CC)C(=O)C1CCCN(C(=O)Nc2cc(C(F)(F)F)cc(C(F)(F)F)c2)C1 (stereo not drawn) [TCMDC-124042],-75.6
8,Cc1[nH]c(C)c(-c2cc3ccccc3o2)c(=O)c1Cl [TCMDC-135948],11.96
9,NC(=O)c1ccc(NC(=O)CN(Cc2ccc(Cl)cc2)S(=O)(=O)c2ccccc2)cc1 [TCMDC-124454],35.94
10,COc1cc(CNc2ccc(N3CCCC3)cc2)cc(Cl)c1OC [TCMDC-124518],100.8
11,O=C(Nc1ccc(C(=O)N(Cc2ccc3c(c2)OCO3)C2CCCC2)cc1)c1cccs1 [TCMDC-125341],18.48
12,COC(=O)Cn1c(C2CCN(CC3CCC(NC(=O)/C=C/c4ccc(Cl)c(Cl)c4)CC3)CC2)nc2ccccc21 (stereo not drawn) [TCMDC-140297],-20.25
13,Fc1ccc2nc(-c3ccc(-c4ccc(CN5CCN(c6cnccn6)CC5)cc4)s3)[nH]c2c1 [TCMDC-133893],9.584
14,CC1(C)NC(N)=NC(=N)N1OCc1ccc2ccccc2c1CON1C(=N)N=C(N)NC1(C)C [TCMDC-131631],-34.98
15,COc1cc2nc(N3CCN(C(=O)c4ccc(N(C(=O)OC(C)(C)C)C(=O)OC(C)(C)C)cc4)CC3)nc(N)c2cc1OC [TCMDC-131899],9.334
16,O=C(NC1CC1)c1ccc(N2CCC(Oc3ccc(F)cc3)CC2)nc1 [TCMDC-134053],8.582
17,OCCN1CCN(C(=S)Nc2ccccc2)CC1 [TCMDC-123846],-8.492
18,Cc1cccnc1CNc1nccc2c(C)c(C)[nH]c12 [TCMDC-134148],-85.57
19,CC(C)CCNC(=O)C1Cc2c([nH]c3cc(Cl)ccc23)C2(CCN(CCc3ccccc3)CC2)N1 (centres unmarked) [TCMDC-141294],25.11
20,CC(C)c1cc(C(=O)N[C@@H](Cc2ccccc2)[C@H](O)CNC2CCCCC2)cc(N2CCCC2=O)c1 [TCMDC-138861],41.96
21,O=c1[nH]c2c(cc1CNC1CCCCC1)c(-c1ccc(F)cc1)nn2-c1ccccc1 [TCMDC-125352],14.87
22,Cc1cc(OCc2ccncc2)cc2c1C(=O)CC(C)(C)O2 [TCMDC-131314],21.7
23,Cc1cc(NCc2ccc(F)cc2)nc2cc(O)ccc12 [TCMDC-124412],9.894

row,SMILES,% Inhibition [%]
1,Cc1cnc2cc3c(cc2c1N1CCN(C)CC1)NCC3 [TCMDC-140363],-97.35
2,Cc1cc(OCCN2CCCCC2)ccc1NC(=O)c1cccc2c(=O)n(Cc3ccc(Cl)cc3)cnc12 [TCMDC-136727],103.4
3,O=C(Nc1ccc(OC2CCN(Cc3ccc(F)cc3)CC2)c(Cl)c1)c1ccco1 [TCMDC-133750],24.88
4,Cc1c(C2CCN(CCCCNC(=O)c3ccc(-c4ccc(C#N)cc4)cc3)CC2)c2ccccc2n1CCO [TCMDC-138815],-16.09
5,N#Cc1ccc(C2CCN(CC[C@H](N)Cc3ccc(Cl)s3)CC2)cc1 [TCMDC-132358],63.71
6,FC(F)(F)c1ccc2[nH]c(-c3ccc(-c4cccc(CNCCc5ccncc5)c4)s3)nc2c1.O=C(O)C(F)(F)F [TCMDC-132849],-1.104
7,CN(C)CCNC(=O)c1csc(Nc2ccc(Cl)c(Cl)c2)n1 [TCMDC-123722],-60.24
8,COc1ccc(-n2nc(C)cc2C(=O)NCc2ccc(-c3c(C)noc3C)cc2)cc1 [TCMDC-133779],19.66
9,CCC(=O)Nc1ccc(C(O)CN2CCC3(C=Cc4ccccc4O3)CC2)cc1 (centres unmarked) [TCMDC-124852],40
10,NC(=O)NC(=O)C=Cc1ccco1 [TCMDC-131644],-0.9845
11,Oc1ccc(-c2cc(-c3ccc(O)cc3)nc(-c3ccccc3)n2)cc1 [TCMDC-123851],-22.65
12,COC(=O)C(C)(C)Cc1c(SC(C)(C)C)c2cc(C(C)C)ccc2n1Cc1ccc(Cl)cc1 [TCMDC-131973],5.735
13,CC(C)Cn1cc(C2CCN(CCN3CCC(CNC(=O)c4ccc(NC(=O)c5cc(Cl)cc(Cl)c5)cc4)CC3)CC2)c2ccccc21 [TCMDC-138868],108.5
14,O=C(NC1CC1)c1cnc(N2CCCC(c3ccccc3)C2)c(Cl)c1 (centres unmarked) [TCMDC-134608],7.948
15,O=C(NCCc1ccccc1)N(Cc1ccccc1-c1ccc(CNCCc2ccccc2)cc1)C1CCN(Cc2ccccc2)CC1 [TCMDC-140611],104.9
16,COc1ccc(-c2nc3c(NCc4ccccc4)nccc3[nH]2)c(OC)c1 [TCMDC-137551],-15.03
17,CC1(C)N=C(N)N=C(N)N1c1cccc(C(F)(F)F)c1 [TCMDC-124504],-28.24
18,Cn1nccc1C(=O)NCCNCc1cccc(-c2ccc(-c3nc4ccccc4[nH]3)s2)c1.O=C(O)C(F)(F)F [TCMDC-133003],-10.06
19,O=S(=O)(NCCN1CCCC1)c1ccc(-c2cccc(CNCCc3cccs3)c2)s1 [TCMDC-132376],19.55
20,COc1ccc(NC(=O)/C=C/c2cc(F)cc(C(F)(F)F)c2)cc1OCCN(C(C)C)C(C)C [TCMDC-140669],-66.83
21,Cc1ccc(S(C)(=O)=O)cc1/C=C/C(=O)O [TCMDC-139220],3.947
22,COCCNCc1ccc(-c2ccc3c(Nc4ccc(F)cc4Cl)ccnc3c2)o1 [TCMDC-138448],12.72
